In PubChem BioAssay (NCATS):
Records with an inconclusive call do not appear. Activity calls are given as the source filed them. Unless noted, the call rests on the fitted dose curve; in most records, active means well fitted curve in the direction sought with a large enough effect; inconclusive means small, poorly fitted or top-dose-only effect, or another doubt; inactive means no such curve, though single readings can be large; an effect the other way counts as inactive or inconclusive.

How the values were obtained:
[1] = Cytometric Cell-Based qHTS for Inhibitors of the mTORC1 Signaling Pathway in MEF (Tsc2-/-, p53-/-) Cells (AID 2660);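 further: Tsc2 and p53 null MEFs carrying empty vector with compound for 24 h; percent of cells above a phospho-rpS6 to PI ratio cutoff in each well; series mostly up to about 38 µM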
Outline: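 Cells are plated, treated with compound for 24 hrs at 37 degree Celsius, then fixed, blocked and immunostained for phospho-rpS6 Ser235/236. Propidium iodide counterstain follows. Per-well % positive cells is derived from the PI-normalized phospho-S6 signal.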

[2] = High Content Imaging Cell-Based qHTS for Inhibitors of the mTORC1 Signaling Pathway in MEF (Tsc2-/-, p53-/-) Cells (AID 2666);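 further: percent of cells scored positive for phospho-rpS6 Ser235/236 immunostaining by imaging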
Outline: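 MEF Tsc2-/- p53-/- (empty vector), DMEM/10% FBS; cpd 24 h 37 °C; PFA fix, Alexa-488 p-rpS6 S235/236 Ab, Hoechst; imaged; rapamycin-defined inhibition; % positive cells/well.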

[3] = High Content Imaging Cell-Based qHTS for Inhibitors of the mTORC1 Signaling Pathway in MEF Cells (AID 2667);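 further: Tsc2-/- p53-/- MEFs stably re-expressing wild-type Tsc2 exposed 24 h; series mostly up to about 38 µM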
Outline: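 Read-out is the share of phospho-rpS6-positive cells per well, from Hoechst-normalized Alexa-488 Ser235/236 staining imaged on IN Cell. Cells: WT Tsc2-expressing Tsc2-/-, p53-/- MEFs exposed to compound for 24 hrs.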

[4] = Cytometry Cell-Based qHTS for Inhibitors of the mTORC1 Signaling Pathway in MEF cells (AID 2668);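 further: Tsc2-/- p53-/- mouse embryonic fibroblasts stably re-expressing wild-type Tsc2; percent cells positive for phospho-rpS6 Ser235/236 relative to propidium iodide stain; series mostly up to about 38 µM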
Outline: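 In MEFs grown in DMEM + 10% FBS, a 24 hrs compound exposure preceded imaging of phospho-rpS6 Ser235/236 by laser-scanning cytometry.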

[5] = Validation screen for small molecules that induce DNA re-replication in MCF 10A normal breast cells (AID 463097); further: nearly all actives have a fitted effect of over 60% in size
Outline: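 Following 48 hr compound incubation (37 C, 5% CO2), MCF 10A cells receive Hoechst for 40 min at 37 C. Nuclei are then scanned (excitation 405 nm, emission 500-530 nm) for total fluorescence intensity.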

[6] = target: Ubiquitin carboxyl-terminal hydrolase 2 (Homo sapiens) (UniProt O75604); assay: qHTS Validation Assay for Inhibitors of Ubiquitin-specific Protease USP2a Using CHOP2 as the Reporter (AID 463106)
Outline: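 Fluorescence read-out at Ex 485nm/Em 531nm after 60min RT, following addition of 25nM Ub-CHOP2 plus 25nM reporter substrate to USP2 core (10nM) pretreated 30min with compound. Data normalized to NEM full inhibition; concentration-response curves fitted.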

[7] = target: DNA polymerase III PolC-type (Bacillus subtilis (strain 168)) (UniProt P13267); assay: qHTS Validation Assay for the Inhibitors of DNA Replication in Gram-Positive Bacteria (AID 485295);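 further: reconstituted holoenzyme with PolC plus beta clamp SSB and primase; PicoGreen fluorescence of double-stranded DNA made on primed circular M13 template; series mostly up to about 57 µM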
Outline: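 Inhibition of DNA synthesis by the reconstituted PolC holoenzyme, monitored through PicoGreen staining of dsDNA formed from ssM13Gori, dNTPs and NTPs, with compound preincubation and room-temperature reaction.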

[8] = target: Tumor susceptibility gene 101 protein (Homo sapiens) (UniProt Q99816); assay: qHTS Validation Assay for Iinhibitors of HIV-1 Budding by Blocking the Interaction of PTAP/TSG101 (AID 485342; calls by dose curve)
Outline: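 Compound wells held the Tsg101 binding domain (10 uM) and a FITC-conjugated PTAP peptide (50 nM) in buffer at pH 7.5 containing 0.15 M NaCl and 0.01% Tween 20; polarization was recorded after 20 min, r.t.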

[9] = qHTS Validation Assay to Find Inhibitors of Chronic Active B-Cell Receptor Signaling (AID 485345; active means well fitted curve in the direction sought with a large enough effect in the main read-out, with a control signal flat, not every such curve was filed as active)
Outline: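 TMD8 ABC-DLBCL cells stably carrying doxycycline-inducible IkappaBalpha–green luciferase fusion plus unfused red luciferase; compounds 46 uM to 3 nM, 4 h at 37C with doxycycline. Corrected green/red luminescence ratio normalized to 10 uM MG-132 and basal cell wells; curves fitted.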

[10] = target: Beta-2 adrenergic receptor (Homo sapiens) (UniProt P07550); assay: qHTS validation assay of beta-arrestin-biased ligands of beta2-adrenergic receptor (AID 485366)
Outline: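 Compound series up to 46 microM applied to beta2-AR/beta-arrestin Tango cells, 18 hr, 37 degrees C, 5% CO2. Read-out: tTA-driven luciferase luminescence, converted to %Activity; concentration-response curves assigned curve classes.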

[11] = target: ATP-dependent 6-phosphofructokinase (Trypanosoma brucei brucei) (UniProt O15648); assay: qHTS Validation Assay to Find Inhibitors of T. brucei phosphofructokinase (AID 485368)
Outline: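 qHTS format, up to 57 uM. PFK 1.25 nM; F6P 0.5 mM; ATP 0.1 mM; 5 mM MgCl2, 0.01% Tween20, 0.1% BSA; 0.1 M TEA pH 8.0; 45 min RT; ADP-Glo readout; no-enzyme control = full inhibition.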

[12] = Quantitative high throughput screen for delayed death inhibitors of the malarial parasite plastid, 96 hour incubation (AID 488745);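 further: luciferase-expressing P. falciparum in erythrocytes at 2% hematocrit and 0.1% parasitemia; series mostly up to about 29 µM; nearly all actives have a fitted effect of over 70% in size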
Outline: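 Readout is firefly luciferase luminescence from an integrated reporter in P. falciparum; lower signal marks inhibited growth. Cultures at 2% hematocrit and 0.1% parasitemia were treated with compound across two generations (96 h, 37 C, 5% CO2).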

[13] = Quantitative high throughput screen for delayed death inhibitors of the malarial parasite plastid, 48 hour incubation (AID 488752); further: nearly all actives have a fitted effect of over 65% in size
Outline: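 First, compound was pinned into RPMI 1640 medium containing 0.5% Albumax. Next, reporter-parasite-infected erythrocytes were added to 2% hematocrit and 0.1% parasitemia. After 48 h at 37 C under 5% CO2, luciferase detection reagent was added and luminescence read.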

[14] = target: Thioredoxin reductase 1, cytoplasmic (Rattus norvegicus) (UniProt O89049); assay: qHTS Assay for Substrates of Mammalian Selenoprotein Thioredoxin Reductase 1 (TrxR1) (AID 488772);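 further: series mostly up to about 57 µM; a drop in NADPH fluorescence below the no-compound background marks a TrxR1 substrate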
Outline: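 In this dual-purpose format, potential substrates are identified from the first fluorescence read after selenite addition, not from the 8-minute delta. Rat enzyme is preincubated with NADPH and then with compound at ~22 deg C.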

[15] = target: Thioredoxin reductase 1, cytoplasmic (Rattus norvegicus) (UniProt O89049); assay: qHTS Assay for Inhibitors of Mammalian Selenoprotein Thioredoxin Reductase 1 (TrxR1) (AID 488773); conditions: Potency: inhibition;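 further: drop in NADPH fluorescence over an 8 min run after selenite addition; series mostly up to about 57 µM; nearly all actives have a fitted effect of over 40% in size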
Outline: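 Inhibition is scored from the loss of NADPH fluorescence between first and last reads of an 8-min kinetic run. Selenite (400 uM) was the substrate, added after 15 min compound preincubation at room temperature.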

[16] = target: Flap endonuclease 1 (Homo sapiens) (UniProt P39748); assay: qHTS Validation Assay for the Inhibitors of Human Flap endonuclease 1 (FEN1) (AID 488816)
Outline: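 Enzyme reagent 10 nM; cpds pinned; 15 min RT preinc.; substrate 50 nM final; reads t=0 and 15 min; no-enzyme buffer wells as neg. control; normalized data, 4-parameter Hill fit.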

[17] = target: M-phase phosphoprotein 8 (Homo sapiens) (UniProt Q99549); assay: qHTS Validation Assay for Inhibitors for MPP8 Chromodomain Interactions with Methylated Histone Tails (AID 488949);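 further: 50 nM MPP8 with 50 nM peptide preformed then compounds added for 30 min; AlphaScreen signal from MPP8 chromodomain bound to biotinylated H3K9me3 peptide; top concentration of the series differs between compounds; nearly all actives have a fitted effect of over 55% in size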
Outline: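 Chemiluminescent proximity assay: histidine-tag capture via nickel acceptor beads, biotin peptide via streptavidin donor beads. Protein and peptide each at 50 nM, pH 7.4, with 30 min incubations at room temperature for complex formation, compound exposure and bead binding.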

[18] = target: Methanococcus maripaludis chaperonin (MmCpn) (UniProt Q6LX38); assay: High-Throughput Screening for Modulators of Cytosolic Chaperonin Activity: MmCpn Primary Screen (AID 488978)
Outline: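 HTRF readout (320 nm excitation, 590/665 nm emission) of ADP generated by 50 nM MmCpn hydrolysing 30 uM ATP during 10 min at 37C; compound preincubated 5 min RT.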

[19] = target: Chromobox protein homolog 1 (Homo sapiens) (UniProt P83916); assay: qHTS Validation Assay for Inhibitors of HP1-beta Chromodomain Interactions with Methylated Histone Tails (AID 488953);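 further: loss of AlphaScreen luminescence from HP1-beta binding biotinylated H3K9me3 peptide; series mostly up to about 110 µM; nearly all actives have a fitted effect of over 50% in size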
Outline: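 Disruption of preformed HP1-beta:H3K9me3 peptide complexes (both 50 nM, PBS pH 7.4 with 0.01% Tween-20) is measured by AlphaScreen after 30 min compound exposure at room temperature, using streptavidin donor and nickel chelate acceptor beads at 10 ug/mL final.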

Measured: Potency

Chain of Beta-2 adrenergic receptor (Homo sapiens) (P07550 whole entry, looked up): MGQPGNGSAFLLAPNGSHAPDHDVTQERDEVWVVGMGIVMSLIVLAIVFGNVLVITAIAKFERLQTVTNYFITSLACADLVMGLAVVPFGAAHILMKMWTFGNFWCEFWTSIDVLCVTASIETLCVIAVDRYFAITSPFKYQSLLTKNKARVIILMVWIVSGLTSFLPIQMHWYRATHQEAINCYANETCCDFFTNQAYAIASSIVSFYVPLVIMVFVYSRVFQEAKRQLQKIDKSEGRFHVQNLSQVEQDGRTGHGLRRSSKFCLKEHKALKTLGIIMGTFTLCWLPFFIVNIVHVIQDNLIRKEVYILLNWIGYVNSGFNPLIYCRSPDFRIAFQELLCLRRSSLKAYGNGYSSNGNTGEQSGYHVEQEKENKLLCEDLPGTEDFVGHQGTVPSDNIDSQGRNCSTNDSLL
Chain of DNA polymerase III PolC-type (Bacillus subtilis (strain 168)) (P13267 whole entry, looked up): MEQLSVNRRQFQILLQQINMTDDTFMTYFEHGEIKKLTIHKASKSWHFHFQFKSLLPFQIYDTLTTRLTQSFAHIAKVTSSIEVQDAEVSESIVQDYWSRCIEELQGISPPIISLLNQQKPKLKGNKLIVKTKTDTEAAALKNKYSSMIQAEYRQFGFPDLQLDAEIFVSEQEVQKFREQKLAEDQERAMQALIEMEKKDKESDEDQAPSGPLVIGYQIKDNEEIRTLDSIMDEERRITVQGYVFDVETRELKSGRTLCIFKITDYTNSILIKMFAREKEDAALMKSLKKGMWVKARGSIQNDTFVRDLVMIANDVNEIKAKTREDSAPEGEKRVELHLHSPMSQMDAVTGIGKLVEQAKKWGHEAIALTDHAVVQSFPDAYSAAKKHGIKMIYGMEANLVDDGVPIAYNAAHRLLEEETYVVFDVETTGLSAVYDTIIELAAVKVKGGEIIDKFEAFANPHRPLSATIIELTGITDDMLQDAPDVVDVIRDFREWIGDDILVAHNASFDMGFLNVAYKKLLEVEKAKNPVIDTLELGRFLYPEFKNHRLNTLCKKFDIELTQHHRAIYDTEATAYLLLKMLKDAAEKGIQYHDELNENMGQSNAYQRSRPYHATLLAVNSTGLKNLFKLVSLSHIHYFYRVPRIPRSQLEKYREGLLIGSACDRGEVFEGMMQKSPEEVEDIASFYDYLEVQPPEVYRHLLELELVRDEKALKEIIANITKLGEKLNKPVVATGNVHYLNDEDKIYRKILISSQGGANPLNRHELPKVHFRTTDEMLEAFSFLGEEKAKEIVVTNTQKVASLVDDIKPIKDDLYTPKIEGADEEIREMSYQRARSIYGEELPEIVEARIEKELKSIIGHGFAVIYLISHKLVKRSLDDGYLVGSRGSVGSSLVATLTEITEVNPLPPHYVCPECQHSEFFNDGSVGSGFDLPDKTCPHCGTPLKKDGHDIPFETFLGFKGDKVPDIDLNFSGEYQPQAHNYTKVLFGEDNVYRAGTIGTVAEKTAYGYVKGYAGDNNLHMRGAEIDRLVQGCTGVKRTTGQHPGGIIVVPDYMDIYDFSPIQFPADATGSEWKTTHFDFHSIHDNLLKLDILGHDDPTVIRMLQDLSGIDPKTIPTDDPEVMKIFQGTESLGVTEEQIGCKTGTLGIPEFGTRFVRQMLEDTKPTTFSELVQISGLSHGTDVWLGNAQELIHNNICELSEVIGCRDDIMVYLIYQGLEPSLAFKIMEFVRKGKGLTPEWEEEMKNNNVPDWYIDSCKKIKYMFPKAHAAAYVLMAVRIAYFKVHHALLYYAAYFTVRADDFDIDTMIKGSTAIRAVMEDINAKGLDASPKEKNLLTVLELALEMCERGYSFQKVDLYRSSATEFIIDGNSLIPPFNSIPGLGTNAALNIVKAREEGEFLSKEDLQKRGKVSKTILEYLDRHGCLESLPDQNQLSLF
Chain of ATP-dependent 6-phosphofructokinase (Trypanosoma brucei brucei) (O15648 whole entry, looked up): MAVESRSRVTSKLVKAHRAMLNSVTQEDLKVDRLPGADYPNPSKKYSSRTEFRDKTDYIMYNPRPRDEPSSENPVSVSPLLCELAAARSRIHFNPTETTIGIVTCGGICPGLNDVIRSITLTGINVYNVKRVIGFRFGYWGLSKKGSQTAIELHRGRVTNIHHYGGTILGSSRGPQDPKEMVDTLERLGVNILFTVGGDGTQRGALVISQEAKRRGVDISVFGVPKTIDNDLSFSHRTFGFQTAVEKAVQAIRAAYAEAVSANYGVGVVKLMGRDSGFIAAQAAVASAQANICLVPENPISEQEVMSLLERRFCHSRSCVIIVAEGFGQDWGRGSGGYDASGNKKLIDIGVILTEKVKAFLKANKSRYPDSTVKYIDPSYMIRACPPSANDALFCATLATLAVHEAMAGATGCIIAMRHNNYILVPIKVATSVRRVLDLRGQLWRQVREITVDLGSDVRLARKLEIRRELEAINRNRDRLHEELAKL
Chain of Methanococcus maripaludis chaperonin (MmCpn) (Q6LX38 1-543): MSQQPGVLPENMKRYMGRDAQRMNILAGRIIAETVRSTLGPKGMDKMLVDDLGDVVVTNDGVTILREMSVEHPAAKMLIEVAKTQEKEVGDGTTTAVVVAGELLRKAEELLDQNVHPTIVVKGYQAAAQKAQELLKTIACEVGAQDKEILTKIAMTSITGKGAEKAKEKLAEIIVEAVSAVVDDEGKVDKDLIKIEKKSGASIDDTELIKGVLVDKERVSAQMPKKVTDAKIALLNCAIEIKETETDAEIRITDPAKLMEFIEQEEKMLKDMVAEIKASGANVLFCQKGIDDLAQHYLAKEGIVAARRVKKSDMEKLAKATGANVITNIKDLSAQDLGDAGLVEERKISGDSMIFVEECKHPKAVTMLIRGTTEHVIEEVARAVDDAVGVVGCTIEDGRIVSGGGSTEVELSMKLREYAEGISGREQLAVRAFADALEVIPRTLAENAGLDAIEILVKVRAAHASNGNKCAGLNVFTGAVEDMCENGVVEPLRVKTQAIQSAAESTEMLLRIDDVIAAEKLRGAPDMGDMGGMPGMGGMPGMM
Chain of Chromobox protein homolog 1 (Homo sapiens) (P83916 whole entry, looked up): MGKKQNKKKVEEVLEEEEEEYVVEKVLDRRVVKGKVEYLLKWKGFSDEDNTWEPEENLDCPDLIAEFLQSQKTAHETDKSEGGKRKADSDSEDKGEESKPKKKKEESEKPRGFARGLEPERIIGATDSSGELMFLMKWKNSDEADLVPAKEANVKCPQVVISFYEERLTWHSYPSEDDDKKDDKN
Chain of Flap endonuclease 1 (Homo sapiens) (P39748 whole entry, looked up): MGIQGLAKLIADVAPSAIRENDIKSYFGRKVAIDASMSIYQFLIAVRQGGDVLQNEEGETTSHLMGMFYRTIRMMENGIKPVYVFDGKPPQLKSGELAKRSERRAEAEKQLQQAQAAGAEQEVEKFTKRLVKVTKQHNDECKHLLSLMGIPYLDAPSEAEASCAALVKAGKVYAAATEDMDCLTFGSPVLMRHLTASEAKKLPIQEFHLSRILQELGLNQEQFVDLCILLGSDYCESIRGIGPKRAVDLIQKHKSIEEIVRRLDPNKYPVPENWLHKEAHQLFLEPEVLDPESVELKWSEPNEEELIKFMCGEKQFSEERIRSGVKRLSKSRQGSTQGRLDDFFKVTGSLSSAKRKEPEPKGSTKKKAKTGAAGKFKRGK
Chain of Ubiquitin carboxyl-terminal hydrolase 2 (Homo sapiens) (O75604 whole entry, looked up): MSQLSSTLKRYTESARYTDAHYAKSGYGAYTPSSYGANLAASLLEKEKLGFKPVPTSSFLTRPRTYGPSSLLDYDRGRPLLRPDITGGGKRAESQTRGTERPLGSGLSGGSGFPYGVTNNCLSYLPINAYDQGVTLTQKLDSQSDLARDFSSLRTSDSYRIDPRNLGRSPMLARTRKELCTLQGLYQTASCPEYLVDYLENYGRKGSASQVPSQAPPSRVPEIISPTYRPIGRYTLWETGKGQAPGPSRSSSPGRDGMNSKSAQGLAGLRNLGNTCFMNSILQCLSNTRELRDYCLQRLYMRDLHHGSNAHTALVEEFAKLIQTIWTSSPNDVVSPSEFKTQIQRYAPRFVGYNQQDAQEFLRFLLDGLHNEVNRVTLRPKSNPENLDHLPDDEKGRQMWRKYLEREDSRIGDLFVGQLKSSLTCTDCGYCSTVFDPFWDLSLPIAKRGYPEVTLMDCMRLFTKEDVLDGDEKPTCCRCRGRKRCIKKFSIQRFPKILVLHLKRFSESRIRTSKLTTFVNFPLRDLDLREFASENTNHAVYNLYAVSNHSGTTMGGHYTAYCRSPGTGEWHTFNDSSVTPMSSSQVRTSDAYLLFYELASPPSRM
Chain of M-phase phosphoprotein 8 (Homo sapiens) (Q99549 whole entry, looked up): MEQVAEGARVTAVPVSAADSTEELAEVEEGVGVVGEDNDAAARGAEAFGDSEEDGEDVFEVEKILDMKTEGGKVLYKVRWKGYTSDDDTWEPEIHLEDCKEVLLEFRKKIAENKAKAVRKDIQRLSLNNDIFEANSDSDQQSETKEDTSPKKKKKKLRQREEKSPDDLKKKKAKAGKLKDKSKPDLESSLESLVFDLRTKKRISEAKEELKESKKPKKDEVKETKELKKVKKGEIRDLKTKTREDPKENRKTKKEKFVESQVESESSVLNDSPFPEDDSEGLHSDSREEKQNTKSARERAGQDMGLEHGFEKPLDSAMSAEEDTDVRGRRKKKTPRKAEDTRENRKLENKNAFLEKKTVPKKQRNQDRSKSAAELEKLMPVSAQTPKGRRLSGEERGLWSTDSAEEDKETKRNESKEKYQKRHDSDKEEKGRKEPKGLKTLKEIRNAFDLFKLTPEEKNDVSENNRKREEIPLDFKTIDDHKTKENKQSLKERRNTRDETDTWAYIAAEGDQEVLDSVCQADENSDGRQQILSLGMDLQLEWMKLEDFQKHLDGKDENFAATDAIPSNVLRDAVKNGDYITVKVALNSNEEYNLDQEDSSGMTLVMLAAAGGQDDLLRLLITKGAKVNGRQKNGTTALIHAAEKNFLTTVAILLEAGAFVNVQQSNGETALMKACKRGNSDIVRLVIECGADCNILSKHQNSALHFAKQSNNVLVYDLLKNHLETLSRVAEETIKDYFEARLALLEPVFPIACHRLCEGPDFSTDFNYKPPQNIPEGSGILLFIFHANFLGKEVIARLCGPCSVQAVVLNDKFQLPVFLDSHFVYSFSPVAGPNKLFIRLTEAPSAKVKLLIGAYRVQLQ

CC(=O)N[C@@H](Cc1c[nH]c2ccccc12)C(=O)OCc1cc(C(F)(F)F)cc(C(F)(F)F)c1
not listed: [19]
inactive: all other assays above

O=C(OCCN1CCOCC1)C1(c2ccccc2)CCCCC1
not listed: [13]
inactive: all other assays above

Cc1cccc(C)c1OCC(N)C(C)C (stereo not given)
not listed: [19]
inactive: all other assays above

NC1C=CC=C(C(=O)O)C1 (stereo not given)
inactive: all assays above

CC(/C=C/c1cccc(Oc2ccc(F)cc2)c1)N(O)C(N)=O (stereo not given)
not listed: [18]
inactive: all other assays above

Clc1nccc2c1ccc1ccccc12
inactive: all assays above

C=C(C)C1CC=C(C(=O)O)CC1 (stereo not given)
not listed: [16] | [19]
inactive: all other assays above

CC(N)=O
not listed: [16]
inactive: all other assays above
